The record followed here is the supplement of paper PMC9794691.

The first assay relates to PC9. The assay is described as follows: area under confluence curve of compound monotherapy; compare to DMSO control AUC of the same experiment (AUC (confluence x time, arbitrary)). The conditions noted are these: 30 nM; DMSO control AUC in same experiment: 27958. The protocol: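 compare to DMSO control AUC of the same experiment; Monotherapy arm of the osimertinib DTP screen: EGFR-mutant NSCLC cells were treated with the test compound alone at a fixed dose (highest dose with <50% inhibition of parental cells, or 1 uM), then switched to drug-free medium at the DTP stage. IncuCyte confluence was tracked and AUC computed in Prism. AUC scale depends on experiment duration, so each row carries the same-experiment DMSO control AUC (monotherapy activity = DMSO AUC minus monotherapy AUC). The monotherapy value is shared between screen formats.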
`Cc1nc(Nc2ncc(C(=O)Nc3c(C)cccc3Cl)s2)cc(N2CCN(CCO)CC2)n1` [Dasatinib]: the “area under confluence curve” value was determined as 22500.

Still in this assay, the particulars now being: 30 nM; DMSO control AUC in same experiment: 28243.
In the case of `Cc1nc(Nc2ncc(C(=O)Nc3c(C)cccc3Cl)s2)cc(N2CCN(CCO)CC2)n1` [Dasatinib], the “area under confluence curve” value is 18100.

The same assay, now with this note: 300 nM; DMSO control AUC in same experiment: 49143.
Turning to `Oc1nc(-c2ccc(C(F)(F)F)cc2)nc2c1CSCC2`, the “area under confluence curve” value came out at 49300.

Staying with this assay, now noted: 300 nM; DMSO control AUC in same experiment: 49189.
Consider `Cn1cnc2c(F)c(Nc3ccc(Br)cc3Cl)c(C(=O)NOCCO)cc21` [Selumetinib], for which the “area under confluence curve” value was 49700.

Staying with this assay, now noted: 300 nM; DMSO control AUC in same experiment: 88996.
For `CN(C)C(=O)c1cc2cnc(Nc3ccc(N4CCNCC4)cn3)nc2n1C1CCCC1` [Ribociclib], the “area under confluence curve” value is 88200.

Still in this assay, the particulars now being: 1000 nM; DMSO control AUC in same experiment: 21594.
Take `COc1nn(C)cc1Nc1nccc(-c2c[nH]c3c(NC(=O)[C@@H](C)N4CCN(C)CC4)cccc23)n1`: the “area under confluence curve” value was found to be 20800.

The same assay, now with this note: 1000 nM; DMSO control AUC in same experiment: 22064.
As for `C[C@@H](Oc1cc(-c2cnn(C3CCNCC3)c2)cnc1N)c1c(Cl)ccc(F)c1Cl` [Crizotinib], the “area under confluence curve” value turned out to be 21100.

Still in this assay, the particulars now being: 1000 nM; DMSO control AUC in same experiment: 28684.
On to `COc1cc2nc(C)nc(N[C@H](C)c3cc(N)cc(C(F)(F)F)c3)c2cc1O[C@H]1CCOC1`, for which the “area under confluence curve” value came out at 28300.

Staying with this assay, now noted: 1000 nM; DMSO control AUC in same experiment: 72888.
For `CCn1cc(-c2cccc(C(F)(F)F)c2)c2sc(C(=N)NC3CCS(=O)(=O)CC3)cc2c1=O`, the “area under confluence curve” value was 73000.
